Experimental findings from PubChem BioAssay (NCI) are described below.

This is part of a sample that, as a whole, favours compounds with a hit. Of some 83,000 tested, about 20% had one in any assay.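 Negative percent growth values reflect cell death: -40 means 40% of the cells present at the start died, and -100 means all died.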 Unmarked numbers belong to inactive results. Activity calls are given as the source filed them. Rule for the calls: active = growth percent below 10; inactive = the rest.

Experiment in all cases: NCI-60 one-dose screen, 48 h (100 = growth as untreated, 0 = no growth, -100 = all killed)
Holding throughout (details): 10 µM unless noted

Test [1] relates to DU-145 prostate.
Test [2] relates to K-562 leukemia.
Test [3] has as its system MALME-3M melanoma.
Test [4] concerns MDA-MB-231 breast.
In test [5] the test system is RXF 393 renal.
Test [6] relates to SF-268 CNS.
The subject of test [7] is SF-295 CNS.
Test [8] deals with SF-539 CNS.
The test system of test [9] is UACC-257 melanoma.
For test [10], the system named is M14 melanoma.
Test [11] has as its system HCT-15 colon.
The subject of test [12] is HT29 colon.
The subject of test [13] is SNB-75 CNS.
Test [14] relates to SNB-19 CNS.
The test system of test [15] is U251 CNS.
In test [16] the test system is PC-3 prostate.
In test [17] the test system is SK-MEL-5 melanoma.
For test [18], the system named is UACC-62 melanoma.
Test [19] concerns LOX IMVI melanoma.
Test [20] concerns SK-MEL-28 melanoma.

On to `Cc1ccc(C2SCC(=O)N2NC(=O)c2[nH]c3ccc(F)cc3c2-c2ccccc2)cc1` (stereo not given), for which the growth in test [1] was 106%; in [2], 75.8%; in [3], 91.6%; in test [4], 86.4%; in [5], 78.7%; in test [6], 93.4%. Besides, the growth in [7] was 92.4%; in test [8] it was 97.6%; in test [9], 86.9%; in test [10], 109%; in [11], 89.8%; in [12] it was 74.4%. Also, the growth is 71.4% in test [13]; 88.5% in test [14]; 81% in test [15]; 59.9% in test [16]; 89.6% in test [17]; 78.1% in test [18]. The growth was 91.2% in test [19] and 97.5% in test [20].

In the case of `O=C(N/N=C(\CS(=O)(=O)c1ccccc1)c1cc2cc(Br)ccc2oc1=O)c1ccccc1`, the growth in [1] is 105%; in test [2], 112%; in test [3], 111%; in test [4] it was 94.2%; in test [5] it was 126%; in test [6], 98%. Moreover, the growth in test [7] is 98.6%; in test [8], 101%; in [9] it was 107%; in test [10], 106%; in test [11] it was 99.8%; in [12] it was 103%. Also, the growth in [13] was 89.8%; in test [14] it was 103%; in [15], 97.7%; in test [16] it was 95.5%; in [17] it was 103%; in test [18], 95.2%. Moreover, the growth was 99.1% in test [19] and 99.3% in test [20].

On to `Cl.Fc1c[c-]c(-c2ccccn2)c(F)c1.[Pt].c1ccc([PH+](CC[PH+](c2ccccc2)c2ccccc2)c2ccccc2)cc1`, for which the growth was -99.6% (active) in test [1]; -11.4% (active) in [2]; -87.2% (active) in test [3]; -74.2% (active) in test [4]; -84.4% (active) in [5]; -57.7% (active) in [6]. Besides, the growth in test [7] is -88% (active); in [8], -94.6% (active); in test [9], -59.1% (active); in test [10] it was -84.7% (active); in test [11], -76.2% (active); in test [12], -73.5% (active). Also, the growth in test [13] is -94.2% (active); in test [14] it was -76.4% (active); in test [15], -62.2% (active); in [16], -70.1% (active); in test [17], -99.3% (active); in [18], -81% (active). The results for the growth in test [19] and in test [20] were -82.4% (active) and -94.1% (active), respectively.

Take `Cc1ccc(NS(=O)(=O)c2ccc(-c3cnc(C4CC4)o3)cc2)cc1`: the growth in test [1] is 49.7%; in test [2], 14.6%; in test [3] it was 47.9%; in [4] it was 44.7%; in test [5], 26.5%; in [6], 50.1%. Besides, the growth in test [7] was 19.9%; in test [8], 26.7%; in test [9], 55.1%; in [10], 9.71% (active); in test [11], 17.5%; in test [12], 12%. For the same compound, the growth is 18.8% in test [13]; 37.6% in test [14]; 39.9% in test [15]; 49.7% in test [16]; 15% in test [17]; 27.3% in test [18]. The growth is 39.2% in [19] and 53.9% in test [20].

`COc1ccc(/C=C/C(=O)N2CCC(O)CC2)cc1OC1CCCC1`: the growth was 110% in test [1]; 102% in test [2]; 109% in test [3]; 103% in [4]; 118% in test [5]; 101% in test [6]. Also, the growth in test [7] is 101%; in [8], 95.8%; in test [9] it was 101%; in test [10], 107%; in test [11] it was 102%; in [12] it was 102%. Besides, the growth is 90.2% in [13]; 95.7% in test [14]; 93% in test [15]; 96.5% in [16]; 99.3% in test [17]; 97.9% in test [18]. In addition, the figures for the growth in test [19] and in test [20] were 95.3% and 115%, respectively.

In the case of `NC(=O)c1cccc(-n2ccc3cc(NC(=O)Nc4ccc(Cl)c(Cl)c4)ccc32)n1`, the growth in [1] was 83.7%; in test [2], 63.4%; in [3] it was 85%; in test [4], 79.1%; in test [5], 6.33% (active); in [6], 83%. Besides, the growth in test [7] is 68.8%; in [8], 64.1%; in test [9] it was 89.9%; in [10] it was 78%; in test [11], 59.7%; in [12], 60.9%. Also, the growth in test [13] was 68.5%; in test [14], 86.3%; in test [15], 66.7%; in [16], 73.3%; in test [17] it was 74.1%; in test [18] it was 83.2%. The figures for the growth in test [19] and in [20] were 81.9% and 88.1%, respectively.

In the case of `COc1ccc(/C=N/OCC(O)CNCc2ccccc2)cc1OC1CCCC1` (stereo not given), the growth in [1] is 105%; in [2], 78%; in [3], 106%; in test [4], 101%; in test [5] it was 95.5%; in test [6] it was 91.7%. Also, the growth is 103% in test [7]; 98% in test [8]; 97.2% in test [9]; 98.4% in [10]; 102% in test [11]; 104% in [12]. Besides, the growth in test [13] was 77.9%; in test [14] it was 95.2%; in test [15], 99.6%; in test [16], 86.7%; in test [17], 93.3%; in test [18], 98.3%. The growth in [19] is 91.4%; in [20], 109%.

Regarding `COC(=O)[C@@]12CC[C@@H](C)[C@]3(C[C@@H](c4ccoc4)OC3=O)[C@H]1CC[C@@H]1O[C@@]12C`, the growth in [1] was 104%; in test [2], 113%; in test [3], 101%; in [4] it was 108%; in test [5] it was 118%; in test [6] it was 95%. The growth was 100% in test [7]; 105% in [8]; 99.6% in [9]; 99.8% in [10]; 101% in test [11]; 107% in test [12]. Besides, the growth in test [13] was 86%; in test [14], 102%; in [15] it was 105%; in test [16], 95.2%; in [17] it was 98.9%; in [18] it was 95.1%. In addition, the growth is 99.3% in [19] and 103% in test [20].
